In PubChem BioAssay (Tox21):
Records with an inconclusive call do not appear. Values without a mark were called inactive. Unless noted, the call rests on the fitted dose curve; in most records, active means well fitted cell-killing curve with a large enough effect in the repeat runs; inconclusive means weak or mixed curves, or effect the other way; inactive means no such curve, though single readings can be large or run the other way.

Assay: qHTS assay for small molecule activators of the heat shock response signaling pathway - cell viability counter screen (AID 743209); further: nearly all actives have a fitted effect of over 50% in size
Conditions: HSE-bla HeLa viability, CellTiter-Glo luminescence, 5 h; series mostly up to 62.6 µM; activity change, negative = cytotoxicity: at the top concentration
Summary of the method: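 Cytotoxicity counter screen run in the same wells as the heat-shock bla reporter assay: HeLa HSE-bla cells, 5 h compound exposure at 37 C, viability read by CellTiter-Glo luminescence.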
On the % scale 0 is the no-effect control and ±100 the full control effect.

| SMILES | activity change, negative = cytotoxicity |
| --- | --- |
| N#Cc1cc(NC(=O)C(=O)O)c(Cl)c(NC(=O)C(=O)O)c1 | 5.54% |
| CC(C)CC(O)Cc1ccccc1 (configuration not stated) | -0.67% |
| CC(=O)O[C@@H]1CC2C3CCc4cc(OC(=O)c5ccccc5)ccc4C3CCC2(C)[C@H]1OC(C)=O (some centres not stated) | 5.04% |
| CCCc1ncc(C(=O)O)s1 | 6.87% |
| CC(=O)c1ccc(O)c(C(N)=O)c1 | -4.64% |
| O=C(O)Cc1ccccc1Oc1ccc(Cl)cc1Cl | -17.6% |
| COc1ccccc1N1CCN(CC(O)COc2cc(OC)c(OC)c(OC)c2)CC1 (configuration not stated) | 3.25% |
| Cc1cc(N)no1 | 16% [at 81.1 µM] |
| CC(CN1CC(=O)NC(=O)C1)N1CC(=O)NC(=O)C1 (configuration not stated) | 3.96% |
| CC(C)(C)NCC(O)COc1cccc2c1CCC(=O)N2 (configuration not stated) | 17.3% |
| CCN(CC)CC(=O)Oc1ccc(NC(C)=O)cc1 | -2.07% |
| CN(C)CCc1c[nH]c2ccc(C[C@H]3COC(=O)N3)cc12 | 12.6% |
| COc1cc(S(N)(=O)=O)cc(C(=O)O)c1OC | 7.27% |
| CCC(C)(C)C | -1.24% [at 81.1 µM] |
| C[C@@H]1CCC[C@H](C)N1CCCC(O)(c1ccccc1)c1ccccn1 (some centres not stated) | -4.74% |
| COC(=O)/C=C(\C)CCC=C(C)C | -0.958% |
| Cc1nnc(C(=O)NC(C)(C)c2nc(C(=O)NCc3ccc(F)cc3)c(O)c(=O)n2C)o1 | 0.347% |
| CO/N=C(\C(=O)O)c1csc(NC(=O)CCl)n1 | -3.9% |

| SMILES | activity change, negative = cytotoxicity |
| --- | --- |
| CC(C)(C)c1ccc(C(=O)CCCCl)cc1 | -5.07% |
| Cc1cc(=O)oc2cc(O[C@@H]3SC[C@@H](O)[C@H](O)[C@H]3O)ccc12 | -4.54% |
| CCOC(=O)CN1CCCC1=O | 8.84% |
| Cc1cc2c(cc1CC(=O)c1sccc1S(=O)(=O)Nc1onc(C)c1Cl)OCO2 | -25.2% |
| CCCCC(O)/C=C(C)/C=C/C=C/C(=O)N1CCCC1=O (configuration not stated) | -25.7% |
| Clc1ccc2c(c1)Nc1ccccc1S2 | 8.47% |
| NNC(=O)CCCCC(=O)NN | -4.41% |
| Cc1ccc(O)c(C(=O)c2ccccc2)c1 | -1.97% [at 81.1 µM] |
| N#CC1(N)CCCCC1 | -12.1% [at 81.1 µM] |
| CC(C)C(=O)Nc1cccc(C2CN3CCSC3=N2)c1 (configuration not stated) | 3.73% |
| CCc1ccc(CC)cc1 | -4.78% [at 81.1 µM] |
| CCO[Si](CC(C)C)(OCC)OCC | -1.39% |
| O=C1CCCc2c(O)cccc21 | -1.36% |
| COC(=O)c1cc(Cl)c(NC(C)=O)cc1OC | -6.92% |
| COC(=O)c1ccc(NC(C)=O)cc1OC | -4.9% |
| CNC(=O)c1c(I)c(NC(C)=O)c(I)c(C(=O)O)c1I | 2.61% |
| O=C1CC2(CCCC2)CC(=O)N1CCNCC1COc2ccccc2O1 (configuration not stated) | -7.81% |

Assay: qHTS assay for small molecule activators of the heat shock response signaling pathway (AID 743210; active means well fitted activation curve with a large enough effect in the signal ratio in the repeat runs, with a control signal flat, not every such curve was filed as active; the % refers to the signal ratio;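 further: HeLa cells with beta-lactamase reporter driven by heat shock elements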)
Conditions: HeLa HSE-bla reporter, beta-lactamase ratio, 5 h; series mostly up to 62.6 µM; activation: at the top concentration
Summary of the method: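 Fluorescence from a cleaved B/G FRET substrate (2.5 h, room temp) reports HSE-driven beta-lactamase in HeLa cells treated 5 h at 37 C with DMSO-dissolved compounds.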

| SMILES | activation |
| --- | --- |
| N#Cc1cc(NC(=O)C(=O)O)c(Cl)c(NC(=O)C(=O)O)c1 | 0.437% |
| CC(C)CC(O)Cc1ccccc1 (configuration not stated) | 2.03% |
| CC(=O)O[C@@H]1CC2C3CCc4cc(OC(=O)c5ccccc5)ccc4C3CCC2(C)[C@H]1OC(C)=O (some centres not stated) | -2.49% |
| CC(=O)c1ccc(O)c(C(N)=O)c1 | -0.148% |
| O=C(O)Cc1ccccc1Oc1ccc(Cl)cc1Cl | -0.325% |
| COc1ccccc1N1CCN(CC(O)COc2cc(OC)c(OC)c(OC)c2)CC1 (configuration not stated) | -0.173% |
| Cc1cc(N)no1 | -0.512% [at 81.1 µM] |
| CC(CN1CC(=O)NC(=O)C1)N1CC(=O)NC(=O)C1 (configuration not stated) | 0.199% |
| CCN(CC)CC(=O)Oc1ccc(NC(C)=O)cc1 | -0.0582% |
| COc1cc(S(N)(=O)=O)cc(C(=O)O)c1OC | 0.175% |
| CCC(C)(C)C | 0.0841% [at 81.1 µM] |
| C[C@@H]1CCC[C@H](C)N1CCCC(O)(c1ccccc1)c1ccccn1 (some centres not stated) | -0.24% |
| COC(=O)/C=C(\C)CCC=C(C)C | -1.87% |
| Cc1nnc(C(=O)NC(C)(C)c2nc(C(=O)NCc3ccc(F)cc3)c(O)c(=O)n2C)o1 | -1.3% |
| CO/N=C(\C(=O)O)c1csc(NC(=O)CCl)n1 | 1.54% |
| CCOC(=O)CN1CCCC1=O | -0.966% |
| Cc1cc2c(cc1CC(=O)c1sccc1S(=O)(=O)Nc1onc(C)c1Cl)OCO2 | 0.704% |
| Clc1ccc2c(c1)Nc1ccccc1S2 | -1.85% |
| NNC(=O)CCCCC(=O)NN | 0.0415% |
| Cc1ccc(O)c(C(=O)c2ccccc2)c1 | 0.423% [at 81.1 µM] |
| N#CC1(N)CCCCC1 | -0.2% [at 81.1 µM] |
| CC(C)C(=O)Nc1cccc(C2CN3CCSC3=N2)c1 (configuration not stated) | -0.877% |
| CCO[Si](CC(C)C)(OCC)OCC | -0.892% |
| O=C1CCCc2c(O)cccc21 | -0.499% |
| COC(=O)c1cc(Cl)c(NC(C)=O)cc1OC | 0.757% |
| COC(=O)c1ccc(NC(C)=O)cc1OC | -0.0261% |
| CNC(=O)c1c(I)c(NC(C)=O)c(I)c(C(=O)O)c1I | -1.44% |
